Test results published in PubChem BioAssay AID463173 (ICCB-Longwood Screening Facility, Harvard Medical School, 2010).
The campaign covered roughly 52,000 compounds. About 1,700 (3.3%) were called active. For the sample, actives were picked, then their nearest neighbours and some compounds at random. A number with no mark means an inactive call. Cut-off read from the data, not from the text of the source: active = survival mostly below about 52% (no sharp cut-off); inactive = mostly above about 56%.

Tested on: Wild type
Assay: growth inhibition of S. aureus wild type versus tarO mutant, primary screen, teichoic acid synthesis inhibitors, RN4220, OD600 (AID 463173)
Settings: S. aureus RN4220 wild type/DeltatarO growth, OD600, 18 h, hits give low values, screened at 18.75 µg/mL (by protocol)

With `COc1cc2c(-c3ccccc3O)nc3c(c(C)nn3-c3ccccc3)c2cc1OC` as the molecule, how does the survival read?
Its survival is 63%.

For `Cc1ccc(Cl)cc1N1CCN(C(=O)c2cc3ccc4cccnc4c3[nH]2)CC1`, which survival is on record?
Its survival is 129%.

For `Cc1ccc(O)c(C2=Nc3ccccc3N=C(c3cccc(F)c3)C2)c1`, which survival is on record?
Its survival is 139%.

How did the survival turn out when `Cc1ccccc1Nc1c(-c2ccc(Br)o2)nc2ccc(Cl)cn12` was run?
Its survival is 10% (active).

For `Cc1ccc(C)c(N2CCN(c3cc(C)nc4c(-c5ccc(Cl)cc5)c(C)nn34)CC2)c1`, which survival is on record?
The survival was 96%.

Which survival does the source give for `CCCc1ccc(OC(C)c2nc(-c3ccc(-n4cccc4)cc3)no2)cc1` (configuration not stated) here?
The survival was 56%.

Which survival does the source give for `Cc1ccnc(N2CCC(C(=O)NCc3ccc(F)cc3)CC2)n1` here?
The survival was 105%.

`Cc1ccc2c(c1)-c1cc(C)nn1C(c1cc(Br)ccc1O)N2` (configuration not stated) was tested. Which survival did it give?
Its survival is 131%.

For `COc1cccc(NC(=O)N(Cc2c[nH]c3ccccc23)C2CCCCCC2)c1`, which survival is on record?
Its survival is 63%.

How did the survival turn out when `CCC(=O)C1=C(c2ccc(OC)c(OC)c2)N(C(=O)CC)n2c(nnc2-c2ccc(C)cc2)S1` was run?
The survival was 74%.

For `CC1(C)C(=O)NC(=O)N1CN1C(=O)NC(=O)C1(C)C`, which survival is on record?
The survival was 111%.

`COc1ccc(-c2nc(CSCC(=O)N3CCN(c4ccccc4)CC3)c(C)o2)cc1` was tested. Which survival did it give?
The survival was 53%.

Which survival does the source give for `COc1cccc(-n2c(SCC(=O)Nc3cc(C)ccc3C)nc3c(oc4ccccc43)c2=O)c1` here?
Its survival is 96%.

`CCOc1ccc(OCC)c(NC(=O)c2cnc3c(-c4ccccc4)c(C)nn3c2C)c1` was tested. Which survival did it give?
The survival was 63%.

How did the survival turn out when `CNC(=O)C1CCN(S(=O)(=O)c2ccccc2)CC1` was run?
The survival was 109%.

How did the survival turn out when `CC(C)(C)OC(=O)N1CCC(c2c(C(=O)N3CCN(C(=O)c4ccco4)CC3)cnn2-c2cccc(Cl)c2)CC1` was run?
Its survival is 95%.

`COc1ccc(OC)c(NC(=O)CSC2=Nc3ccccc3C3=NC(CCC(=O)NCc4ccco4)C(=O)N23)c1` (configuration not stated) was tested. Which survival did it give?
Its survival is 70%.

How did the survival turn out when `Cn1c(=O)c2c(-c3ccccc3)n3c(c2n(C)c1=O)C(c1ccccc1[N+](=O)[O-])Nc1ccccc1-3` (configuration not stated) was run?
Its survival is 76%.

How did the survival turn out when `Cc1nn(C(=O)COc2ccccc2Br)c(C)c1Sc1ccccc1` was run?
The survival was 57%.

How did the survival turn out when `Cc1c(-c2nc(-c3ccc4c(c3)OCO4)no2)nnn1-c1ccc(C(C)C)cc1` was run?
Its survival is 73%.

For `Cc1nn(C(=O)c2ccc(Br)cc2)c(C)c1Sc1ccccc1`, which survival is on record?
Its survival is -4% (active).

How did the survival turn out when `CC(=O)N1c2ccccc2CC1C(=O)N1CCN(c2ccccc2F)CC1` (configuration not stated) was run?
The survival was 71%.

`CCC(C)NC(=O)CSc1nc(-c2ccc(F)cc2)cc(C(F)(F)F)n1` (configuration not stated) was tested. Which survival did it give?
Its survival is 81%.

For `COc1ccc(S(=O)(=O)Nc2ccc(-c3cn4ccsc4n3)cc2)cc1C`, which survival is on record?
Its survival is 133%.

How did the survival turn out when `COc1ccc(C(=O)NCCn2cc(SCC(=O)Nc3ccccc3)c3ccccc32)cc1OC` was run?
The survival was 65%.

How did the survival turn out when `CSc1cccc(NC(=O)c2cccc(N3CCCS3(=O)=O)c2)c1` was run?
The survival was 115%.

How did the survival turn out when `Cc1cc(S(=O)(=O)N(C)CCc2ccccc2)ccc1-n1cnnn1` was run?
The survival was 99%.

Which survival does the source give for `O=S(=O)(Nc1ccccc1C(F)(F)F)c1ccc(N2CCCCS2(=O)=O)cc1` here?
The survival was 136%.

`CC(C)(C)C(=O)Nc1ccc(-c2nc3ccc(NC(=O)C(C)(C)C)cc3[nH]2)cc1` was tested. Which survival did it give?
The survival was 148%.

For `CC(NC(=O)c1cccc(NC(=O)c2nsc3ccccc23)c1)c1ccccc1` (configuration not stated), which survival is on record?
Its survival is 111%.

Which survival does the source give for `CCN(CC)c1ccc(NC(=O)CN2C(=O)c3cccnc3Sc3ccccc32)c(C)c1` here?
The survival was -4% (active).

For `Oc1ccc(NCc2ccccc2OCc2ccc(Cl)cc2)cc1`, which survival is on record?
Its survival is 72%.

For `Cc1cccc(-n2ncc3c(Nc4c(C)cc(C)cc4C)ncnc32)c1`, which survival is on record?
Its survival is 83%.

With `CCc1nc2ccccc2n1CCCCOc1cccc(C)c1` as the molecule, how does the survival read?
Its survival is 12% (active).

`COc1ccc(OCC(=O)NCCO)cc1` was tested. Which survival did it give?
The survival was 116%.

How did the survival turn out when `COc1ccc(N2CCN(C(=O)c3cc4c(s3)-c3ccccc3OC4)CC2)cc1` was run?
Its survival is 116%.

`Cc1cc(C)cc(OCCn2c(CCNC(=O)C3CCCCC3)nc3ccccc32)c1` was tested. Which survival did it give?
Its survival is 105%.

With `COc1cc(OC)c(NC(=O)c2nn(C)c3c2COc2ccccc2-3)cc1Cl` as the molecule, how does the survival read?
Its survival is 111%.

Which survival does the source give for `COc1cccc(NC(=O)c2ccc(CN3CCN(c4ccccc4)CC3)cc2)c1` here?
Its survival is 122%.

`CC(C)(C)OC(=O)N1CCC(c2nnc(SCc3cccc(Cl)c3)o2)CC1` was tested. Which survival did it give?
The survival was 0% (active).

Which survival does the source give for `Cc1cccc(C)c1OCCn1c(C2CC(=O)N(Cc3ccc(F)cc3)C2)nc2ccccc21` (configuration not stated) here?
Its survival is -4% (active).

For `CCC(=O)n1nc(-c2ccc(OC)cc2)nc1SC`, which survival is on record?
Its survival is 100%.

Which survival does the source give for `CCOc1ccc(C(=O)Nc2ccccc2C(=O)OCc2cc(=O)n3nc(C4CC4)sc3n2)cc1` here?
Its survival is 78%.

With `Cc1cccc(OCC(=O)Nc2cccc(C(=O)OCc3cc(=O)n4c(C)csc4n3)c2)c1` as the molecule, how does the survival read?
The survival was -6% (active).

With `COc1ccc(NS(=O)(=O)c2ccc3[nH]c4c(c3c2)CCCCCC4)cc1` as the molecule, how does the survival read?
Its survival is -4% (active).

With `Cc1cccc(CNC(=O)Cn2c(-c3cccs3)cc3ccccc32)c1` as the molecule, how does the survival read?
Its survival is 135%.

How did the survival turn out when `Cc1ccccc1OCC(O)Cn1c(=N)n(CCN2CCCCC2)c2ccccc21` (configuration not stated) was run?
The survival was 76%.

`Cc1ccnc(NC(c2ccccc2F)c2ccc3cccnc3c2O)c1` (configuration not stated) was tested. Which survival did it give?
The survival was -8% (active).

How did the survival turn out when `Cc1ccc(C(C)C)c(OCC(=O)Nc2cccc(-c3nc4ncccc4o3)c2)c1` was run?
Its survival is 2% (active).

For `COc1cc2c(cc1NC(=O)C(C)Oc1ccccc1)oc1ccccc12` (configuration not stated), which survival is on record?
Its survival is 1% (active).

How did the survival turn out when `O=C(O)c1ccc(NC(=O)c2ccc(Br)c(S(=O)(=O)N3CCCC3)c2)cc1` was run?
The survival was 70%.

`CCCCCSc1nc2sc3c(c2c(=O)n1-c1ccc(OC)cc1)CCN(C(C)=O)C3` was tested. Which survival did it give?
Its survival is -21% (active).

For `CCOc1ccc(CCNC(=O)C2CCN(c3ncnc4c3nc3n4CCCCC3)CC2)cc1`, which survival is on record?
The survival was 119%.

For `O=C(CSc1nnc(-c2ccccc2Br)n1-c1ccccc1)c1ccc(F)cc1`, which survival is on record?
Its survival is 4% (active).

For `O=C(Nc1nnc(S(=O)(=O)N2CCCCCC2)s1)c1ccccc1`, which survival is on record?
Its survival is 48%.

For `CC(=O)N1c2ccccc2C(=O)C1N1CCN(c2cc(Cl)ccc2C)CC1` (configuration not stated), which survival is on record?
Its survival is 138%.

For `CCn1c(=O)cc(OCC(=O)N(C)c2ccc(OC)cc2)c2ccccc21`, which survival is on record?
The survival was 78%.

Which survival does the source give for `CC(C)Sc1ncc(Cl)c(C(=O)Nc2ccc(S(=O)(=O)N(C)c3ccccc3)cc2)n1` here?
The survival was 78%.

For `CC(C)NC(=O)CSc1nc2ccccc2nc1N1CCCCC1`, which survival is on record?
Its survival is -28% (active).

`Cc1ccc(CNS(=O)(=O)c2c(C(=O)N3CCC(C)CC3)c(C)n(C)c2C)cc1` was tested. Which survival did it give?
Its survival is 76%.

Which survival does the source give for `COCCCNc1ncnc2c1cnn2-c1ccc(F)cc1` here?
The survival was 82%.

Which survival does the source give for `CCOCCc1nn2c(=O)cc(COC(=O)c3ccc(NC(=O)C(C)(C)C)cc3)nc2s1` here?
The survival was 77%.
